From the supplement of paper PMC11732987, “Enantioselective OTUD7B fragment discovery through chemoproteomics screening and high-throughput optimisation” (Communications Chemistry, 2025)

Assays:
Assay in all cases: log2 ratio of Biotin-Ahx-Ub-VS probe labelling (fragment/DMSO); higher = less target engagement (more negative = stronger competition), active = hit call of the paper (q ≤ 0.05, log2 ratio ≤ -1)
Conditions in all cases: compound concentration: 200 uM; treatment time: 3 h
USP42 = molecular target: T1, USP42 (UniProt Q9H9J4)
T1 sequence (whole entry): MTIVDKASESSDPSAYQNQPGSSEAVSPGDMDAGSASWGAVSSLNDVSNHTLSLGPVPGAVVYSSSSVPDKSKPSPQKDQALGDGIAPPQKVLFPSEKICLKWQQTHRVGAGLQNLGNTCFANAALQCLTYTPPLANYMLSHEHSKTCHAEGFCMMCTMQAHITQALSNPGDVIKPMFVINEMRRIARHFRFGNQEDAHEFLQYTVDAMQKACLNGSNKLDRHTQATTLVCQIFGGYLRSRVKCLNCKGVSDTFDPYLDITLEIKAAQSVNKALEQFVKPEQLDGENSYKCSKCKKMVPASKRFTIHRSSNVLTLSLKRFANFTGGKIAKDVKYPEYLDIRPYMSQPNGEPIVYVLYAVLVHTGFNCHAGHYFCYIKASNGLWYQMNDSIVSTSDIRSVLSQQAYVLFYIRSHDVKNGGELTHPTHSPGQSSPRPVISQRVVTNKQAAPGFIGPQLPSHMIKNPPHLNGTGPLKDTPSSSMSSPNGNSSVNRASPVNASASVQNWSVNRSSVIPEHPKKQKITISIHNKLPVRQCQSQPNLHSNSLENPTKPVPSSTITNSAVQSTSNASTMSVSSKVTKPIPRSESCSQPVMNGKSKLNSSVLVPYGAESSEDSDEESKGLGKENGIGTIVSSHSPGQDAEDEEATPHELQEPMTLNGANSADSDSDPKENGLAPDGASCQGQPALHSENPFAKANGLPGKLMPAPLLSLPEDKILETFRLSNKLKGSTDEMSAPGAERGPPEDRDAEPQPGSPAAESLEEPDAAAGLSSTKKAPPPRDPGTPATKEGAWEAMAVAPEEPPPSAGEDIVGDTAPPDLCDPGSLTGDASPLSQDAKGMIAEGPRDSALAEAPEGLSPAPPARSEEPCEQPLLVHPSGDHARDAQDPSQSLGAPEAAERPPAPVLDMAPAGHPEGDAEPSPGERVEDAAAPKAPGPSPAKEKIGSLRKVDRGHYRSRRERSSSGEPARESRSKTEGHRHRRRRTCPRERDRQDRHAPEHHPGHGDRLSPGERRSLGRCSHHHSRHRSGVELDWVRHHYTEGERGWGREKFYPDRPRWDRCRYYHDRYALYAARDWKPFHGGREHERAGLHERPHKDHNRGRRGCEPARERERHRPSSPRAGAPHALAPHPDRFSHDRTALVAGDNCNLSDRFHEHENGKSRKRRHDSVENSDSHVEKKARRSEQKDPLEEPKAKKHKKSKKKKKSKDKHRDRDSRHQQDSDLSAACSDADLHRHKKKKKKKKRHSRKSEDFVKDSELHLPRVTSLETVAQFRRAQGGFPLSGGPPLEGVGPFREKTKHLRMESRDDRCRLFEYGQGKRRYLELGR
Summary of the method: (§1)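 Each value is an average log2 ratio of fragment to vehicle, tested by unpaired t-test. The underlying Spectronaut label-free quantities were global-median-normalised, and only proteins with ≥2 unique peptides were included. Triplicate HEK293T lysate samples (495 µg) were exposed to fragment at 200 µM or vehicle for 3 h, then to Biotin-Ahx-Ub-VS at 0.5 µM final for 1 h, before NeutrAvidin enrichment of labelled DUBs, LysC and trypsin digestion, and diaPASEF LC-MS/MS.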

USP46 = USP46 (UniProt P62068)
Summary of the method: as §1

USP47 = molecular target: T2, USP47 (UniProt Q96K76)
T2 sequence (whole entry): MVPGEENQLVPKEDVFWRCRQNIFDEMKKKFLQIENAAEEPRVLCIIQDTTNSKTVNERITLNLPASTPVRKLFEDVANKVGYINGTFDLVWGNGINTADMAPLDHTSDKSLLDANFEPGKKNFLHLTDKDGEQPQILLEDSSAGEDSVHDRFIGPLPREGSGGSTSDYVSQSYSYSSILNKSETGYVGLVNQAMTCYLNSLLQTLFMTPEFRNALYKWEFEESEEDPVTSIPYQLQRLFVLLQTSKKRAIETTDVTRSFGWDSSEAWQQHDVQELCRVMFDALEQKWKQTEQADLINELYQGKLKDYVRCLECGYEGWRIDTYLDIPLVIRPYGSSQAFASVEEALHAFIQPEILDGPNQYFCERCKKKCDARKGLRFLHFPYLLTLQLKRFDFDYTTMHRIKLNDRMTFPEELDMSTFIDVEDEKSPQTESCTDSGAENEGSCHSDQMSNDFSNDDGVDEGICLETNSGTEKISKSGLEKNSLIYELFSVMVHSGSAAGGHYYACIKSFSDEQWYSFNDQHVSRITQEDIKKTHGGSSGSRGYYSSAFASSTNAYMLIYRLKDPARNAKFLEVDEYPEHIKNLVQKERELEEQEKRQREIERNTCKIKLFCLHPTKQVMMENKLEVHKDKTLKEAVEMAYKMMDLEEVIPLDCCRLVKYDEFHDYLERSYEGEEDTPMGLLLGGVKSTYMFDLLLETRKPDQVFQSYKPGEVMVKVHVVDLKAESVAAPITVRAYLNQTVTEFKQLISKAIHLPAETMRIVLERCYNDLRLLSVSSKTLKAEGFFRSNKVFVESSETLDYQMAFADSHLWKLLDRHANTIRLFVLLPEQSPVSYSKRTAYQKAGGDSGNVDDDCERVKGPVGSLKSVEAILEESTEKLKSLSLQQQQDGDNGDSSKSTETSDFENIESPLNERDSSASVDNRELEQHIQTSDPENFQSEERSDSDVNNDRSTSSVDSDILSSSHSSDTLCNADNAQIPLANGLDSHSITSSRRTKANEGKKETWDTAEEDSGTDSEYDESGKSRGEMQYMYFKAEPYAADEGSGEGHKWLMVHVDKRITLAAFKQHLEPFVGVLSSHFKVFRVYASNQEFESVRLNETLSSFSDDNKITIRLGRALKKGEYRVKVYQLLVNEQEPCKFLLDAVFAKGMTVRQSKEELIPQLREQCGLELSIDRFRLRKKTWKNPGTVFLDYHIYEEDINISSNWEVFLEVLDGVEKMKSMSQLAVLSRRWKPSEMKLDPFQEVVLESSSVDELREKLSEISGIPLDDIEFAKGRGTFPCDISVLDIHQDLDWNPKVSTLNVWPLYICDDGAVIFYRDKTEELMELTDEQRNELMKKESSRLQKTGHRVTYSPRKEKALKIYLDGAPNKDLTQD
Summary of the method: as §1

USP48 = molecular target: T3, USP48 (UniProt Q86UV5)
T3 sequence (whole entry): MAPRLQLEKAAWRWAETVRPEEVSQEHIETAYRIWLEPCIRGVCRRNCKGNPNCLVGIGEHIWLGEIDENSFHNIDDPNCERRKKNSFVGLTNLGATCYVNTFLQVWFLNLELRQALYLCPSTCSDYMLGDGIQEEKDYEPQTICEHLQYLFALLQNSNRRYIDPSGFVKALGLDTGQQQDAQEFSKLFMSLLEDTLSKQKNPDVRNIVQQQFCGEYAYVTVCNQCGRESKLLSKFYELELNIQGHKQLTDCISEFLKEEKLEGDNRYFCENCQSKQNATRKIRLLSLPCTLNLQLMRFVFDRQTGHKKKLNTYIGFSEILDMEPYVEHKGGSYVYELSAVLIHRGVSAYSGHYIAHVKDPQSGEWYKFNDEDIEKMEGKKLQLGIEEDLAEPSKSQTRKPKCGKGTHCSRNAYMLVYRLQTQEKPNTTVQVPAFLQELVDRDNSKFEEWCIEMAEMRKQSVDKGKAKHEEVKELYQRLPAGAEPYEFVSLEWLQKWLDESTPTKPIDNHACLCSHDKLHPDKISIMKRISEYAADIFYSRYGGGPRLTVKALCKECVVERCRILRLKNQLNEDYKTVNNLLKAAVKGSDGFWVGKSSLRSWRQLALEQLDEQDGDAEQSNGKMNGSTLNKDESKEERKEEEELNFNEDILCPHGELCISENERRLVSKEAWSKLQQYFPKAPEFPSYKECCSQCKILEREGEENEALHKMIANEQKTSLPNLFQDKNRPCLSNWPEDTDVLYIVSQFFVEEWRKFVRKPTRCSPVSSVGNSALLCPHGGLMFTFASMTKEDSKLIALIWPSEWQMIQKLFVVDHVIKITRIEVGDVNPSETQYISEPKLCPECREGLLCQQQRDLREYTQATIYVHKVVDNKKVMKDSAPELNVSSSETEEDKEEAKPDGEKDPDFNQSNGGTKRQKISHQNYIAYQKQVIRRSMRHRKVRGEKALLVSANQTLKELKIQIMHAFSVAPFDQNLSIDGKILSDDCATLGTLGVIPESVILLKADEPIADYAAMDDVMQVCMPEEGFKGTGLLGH
Summary of the method: as §1

USP5 = molecular target: T4, USP5 (UniProt P45974)
T4 sequence (whole entry): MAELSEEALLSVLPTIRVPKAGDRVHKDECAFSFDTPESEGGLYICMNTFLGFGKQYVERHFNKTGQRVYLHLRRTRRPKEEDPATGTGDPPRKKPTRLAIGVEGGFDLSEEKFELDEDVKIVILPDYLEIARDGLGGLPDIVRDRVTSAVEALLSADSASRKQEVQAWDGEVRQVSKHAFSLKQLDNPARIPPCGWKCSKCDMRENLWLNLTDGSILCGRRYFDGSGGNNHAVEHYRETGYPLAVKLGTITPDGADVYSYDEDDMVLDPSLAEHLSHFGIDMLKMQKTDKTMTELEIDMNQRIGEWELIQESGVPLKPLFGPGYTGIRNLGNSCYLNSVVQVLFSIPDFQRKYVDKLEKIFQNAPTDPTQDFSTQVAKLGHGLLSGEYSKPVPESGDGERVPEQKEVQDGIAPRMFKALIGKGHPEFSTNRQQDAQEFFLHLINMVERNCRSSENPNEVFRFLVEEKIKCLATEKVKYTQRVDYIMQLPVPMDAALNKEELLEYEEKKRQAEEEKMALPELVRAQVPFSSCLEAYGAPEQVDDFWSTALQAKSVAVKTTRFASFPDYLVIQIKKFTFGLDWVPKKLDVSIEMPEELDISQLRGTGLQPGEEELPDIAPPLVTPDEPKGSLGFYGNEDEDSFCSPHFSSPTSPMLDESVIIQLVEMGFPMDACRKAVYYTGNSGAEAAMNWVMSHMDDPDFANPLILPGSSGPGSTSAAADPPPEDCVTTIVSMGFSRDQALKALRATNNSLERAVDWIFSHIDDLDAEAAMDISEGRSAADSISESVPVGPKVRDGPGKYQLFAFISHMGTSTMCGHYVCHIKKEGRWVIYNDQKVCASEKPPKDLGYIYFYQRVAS
Summary of the method: as §1

USP54 = USP54 (UniProt Q70EL1)
Summary of the method: as §1

USP7 = USP7 (UniProt Q93009)
Summary of the method: as §1

USP8 = molecular target: T5, USP8 (UniProt P40818)
T5 sequence (whole entry): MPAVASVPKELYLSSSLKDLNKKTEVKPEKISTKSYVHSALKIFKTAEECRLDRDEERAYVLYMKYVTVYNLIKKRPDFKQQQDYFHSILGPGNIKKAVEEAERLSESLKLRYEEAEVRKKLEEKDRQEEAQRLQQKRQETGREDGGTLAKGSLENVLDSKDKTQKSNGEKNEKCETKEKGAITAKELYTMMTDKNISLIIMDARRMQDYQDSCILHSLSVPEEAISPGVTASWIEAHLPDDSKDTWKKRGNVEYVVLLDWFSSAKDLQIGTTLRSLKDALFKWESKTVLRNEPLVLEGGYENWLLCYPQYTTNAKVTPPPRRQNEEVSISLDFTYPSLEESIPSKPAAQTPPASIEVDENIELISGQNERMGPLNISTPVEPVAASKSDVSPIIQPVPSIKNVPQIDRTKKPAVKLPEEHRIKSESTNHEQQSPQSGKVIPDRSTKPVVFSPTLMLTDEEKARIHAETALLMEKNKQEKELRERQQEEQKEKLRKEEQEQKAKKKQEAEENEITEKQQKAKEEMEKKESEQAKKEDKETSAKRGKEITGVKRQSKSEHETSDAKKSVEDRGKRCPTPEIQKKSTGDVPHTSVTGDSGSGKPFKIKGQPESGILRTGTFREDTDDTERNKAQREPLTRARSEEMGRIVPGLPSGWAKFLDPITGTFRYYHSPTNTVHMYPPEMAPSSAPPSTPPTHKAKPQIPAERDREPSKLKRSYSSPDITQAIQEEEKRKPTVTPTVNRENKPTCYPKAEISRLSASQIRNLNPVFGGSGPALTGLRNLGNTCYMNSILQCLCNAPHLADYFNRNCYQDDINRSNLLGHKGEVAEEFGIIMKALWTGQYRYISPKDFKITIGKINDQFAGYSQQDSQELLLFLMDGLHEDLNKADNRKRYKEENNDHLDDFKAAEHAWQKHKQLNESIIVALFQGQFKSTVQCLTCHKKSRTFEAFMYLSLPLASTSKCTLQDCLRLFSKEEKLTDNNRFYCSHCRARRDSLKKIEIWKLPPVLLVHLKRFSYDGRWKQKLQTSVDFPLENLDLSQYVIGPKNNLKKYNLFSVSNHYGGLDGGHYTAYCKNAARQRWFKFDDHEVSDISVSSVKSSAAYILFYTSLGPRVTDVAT
Summary of the method: as §1

USP9X = USP9X (UniProt Q93008)
Summary of the method: as §1

UniProt O00487 = molecular target: UniProt O00487
Summary of the method: as §1

Measured: log2 ratio of Biotin-Ahx-Ub-VS probe labelling

Chain of USP54 (Q70EL1 whole entry): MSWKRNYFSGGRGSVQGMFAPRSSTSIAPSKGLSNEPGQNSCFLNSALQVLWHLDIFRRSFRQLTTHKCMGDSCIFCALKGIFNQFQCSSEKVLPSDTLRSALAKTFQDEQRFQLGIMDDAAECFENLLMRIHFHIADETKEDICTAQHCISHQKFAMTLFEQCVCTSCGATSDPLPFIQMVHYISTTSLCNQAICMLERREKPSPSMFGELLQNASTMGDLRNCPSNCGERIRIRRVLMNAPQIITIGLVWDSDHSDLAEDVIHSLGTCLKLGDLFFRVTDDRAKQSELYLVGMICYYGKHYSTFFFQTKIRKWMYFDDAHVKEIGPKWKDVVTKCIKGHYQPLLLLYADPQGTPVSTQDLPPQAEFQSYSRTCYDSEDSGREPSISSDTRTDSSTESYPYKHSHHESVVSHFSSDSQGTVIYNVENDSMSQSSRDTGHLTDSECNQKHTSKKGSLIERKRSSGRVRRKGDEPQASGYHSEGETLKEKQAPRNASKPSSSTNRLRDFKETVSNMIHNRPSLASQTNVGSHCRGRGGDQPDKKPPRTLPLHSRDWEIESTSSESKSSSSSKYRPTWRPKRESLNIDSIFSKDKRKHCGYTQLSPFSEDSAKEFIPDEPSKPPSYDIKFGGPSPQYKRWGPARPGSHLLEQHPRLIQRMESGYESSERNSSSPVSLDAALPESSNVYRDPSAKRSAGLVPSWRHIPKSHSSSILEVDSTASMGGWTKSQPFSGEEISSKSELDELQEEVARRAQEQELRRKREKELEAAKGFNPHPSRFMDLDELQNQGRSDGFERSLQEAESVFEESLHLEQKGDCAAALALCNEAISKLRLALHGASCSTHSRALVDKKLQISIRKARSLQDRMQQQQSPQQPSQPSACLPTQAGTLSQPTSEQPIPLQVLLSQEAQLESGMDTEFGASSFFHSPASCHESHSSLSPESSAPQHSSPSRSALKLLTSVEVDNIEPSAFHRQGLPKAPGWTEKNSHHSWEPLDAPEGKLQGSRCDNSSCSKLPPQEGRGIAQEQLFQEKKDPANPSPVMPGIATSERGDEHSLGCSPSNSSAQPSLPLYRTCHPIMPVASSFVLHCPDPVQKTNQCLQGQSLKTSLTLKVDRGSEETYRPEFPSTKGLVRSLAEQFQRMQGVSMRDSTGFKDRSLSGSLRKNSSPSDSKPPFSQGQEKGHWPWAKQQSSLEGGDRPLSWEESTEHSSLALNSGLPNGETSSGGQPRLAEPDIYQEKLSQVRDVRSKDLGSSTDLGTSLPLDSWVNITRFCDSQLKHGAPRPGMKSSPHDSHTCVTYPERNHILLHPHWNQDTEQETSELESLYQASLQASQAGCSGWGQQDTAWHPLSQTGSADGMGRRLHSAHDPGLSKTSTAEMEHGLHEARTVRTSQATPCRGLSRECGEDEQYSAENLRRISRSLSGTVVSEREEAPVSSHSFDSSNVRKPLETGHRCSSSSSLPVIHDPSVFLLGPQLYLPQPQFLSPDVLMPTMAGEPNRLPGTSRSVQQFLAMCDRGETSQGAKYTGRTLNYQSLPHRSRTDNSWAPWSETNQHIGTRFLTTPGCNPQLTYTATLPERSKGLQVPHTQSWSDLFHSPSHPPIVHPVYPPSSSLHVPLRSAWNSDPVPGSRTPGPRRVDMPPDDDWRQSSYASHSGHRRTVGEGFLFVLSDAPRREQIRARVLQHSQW
Chain of USP46 (P62068 whole entry): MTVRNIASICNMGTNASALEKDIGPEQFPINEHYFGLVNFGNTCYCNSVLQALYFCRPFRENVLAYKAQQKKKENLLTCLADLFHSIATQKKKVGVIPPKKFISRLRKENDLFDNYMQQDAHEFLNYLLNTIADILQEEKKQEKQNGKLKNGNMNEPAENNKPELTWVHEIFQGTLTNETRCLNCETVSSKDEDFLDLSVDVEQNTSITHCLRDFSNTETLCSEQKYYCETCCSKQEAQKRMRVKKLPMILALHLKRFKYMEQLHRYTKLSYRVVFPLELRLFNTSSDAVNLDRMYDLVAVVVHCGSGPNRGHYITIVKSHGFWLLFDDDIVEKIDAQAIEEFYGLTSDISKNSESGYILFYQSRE
Chain of USP7 (Q93009 whole entry, looked up): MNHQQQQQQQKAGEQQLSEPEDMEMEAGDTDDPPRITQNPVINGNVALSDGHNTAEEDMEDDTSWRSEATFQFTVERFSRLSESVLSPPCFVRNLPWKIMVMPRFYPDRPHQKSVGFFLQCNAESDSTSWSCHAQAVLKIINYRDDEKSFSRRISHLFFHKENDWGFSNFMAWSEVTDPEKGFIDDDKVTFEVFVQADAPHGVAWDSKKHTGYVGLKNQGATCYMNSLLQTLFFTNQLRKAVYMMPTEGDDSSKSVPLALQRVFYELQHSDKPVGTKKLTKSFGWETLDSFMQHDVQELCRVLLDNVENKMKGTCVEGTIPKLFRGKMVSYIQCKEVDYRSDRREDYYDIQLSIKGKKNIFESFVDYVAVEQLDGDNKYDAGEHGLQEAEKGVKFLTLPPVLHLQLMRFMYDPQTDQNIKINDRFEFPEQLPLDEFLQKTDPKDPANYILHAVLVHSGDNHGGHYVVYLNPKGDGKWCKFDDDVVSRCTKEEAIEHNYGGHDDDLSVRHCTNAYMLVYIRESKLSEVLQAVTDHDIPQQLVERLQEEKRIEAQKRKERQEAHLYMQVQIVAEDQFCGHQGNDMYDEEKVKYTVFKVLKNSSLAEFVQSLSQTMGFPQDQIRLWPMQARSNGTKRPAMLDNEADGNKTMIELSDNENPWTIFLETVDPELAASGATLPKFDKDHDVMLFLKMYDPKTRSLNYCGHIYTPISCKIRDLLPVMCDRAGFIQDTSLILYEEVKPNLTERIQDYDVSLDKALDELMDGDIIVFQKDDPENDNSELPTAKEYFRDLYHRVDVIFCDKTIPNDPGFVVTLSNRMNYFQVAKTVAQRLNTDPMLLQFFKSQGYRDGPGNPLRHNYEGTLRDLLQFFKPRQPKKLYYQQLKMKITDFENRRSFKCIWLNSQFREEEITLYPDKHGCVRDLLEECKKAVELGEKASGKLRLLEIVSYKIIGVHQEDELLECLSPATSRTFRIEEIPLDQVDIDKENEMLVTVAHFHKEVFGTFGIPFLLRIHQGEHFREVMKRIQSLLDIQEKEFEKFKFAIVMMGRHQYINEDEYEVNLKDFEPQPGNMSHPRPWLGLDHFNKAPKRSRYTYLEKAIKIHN
Chain of UniProt O00487 (O00487 whole entry): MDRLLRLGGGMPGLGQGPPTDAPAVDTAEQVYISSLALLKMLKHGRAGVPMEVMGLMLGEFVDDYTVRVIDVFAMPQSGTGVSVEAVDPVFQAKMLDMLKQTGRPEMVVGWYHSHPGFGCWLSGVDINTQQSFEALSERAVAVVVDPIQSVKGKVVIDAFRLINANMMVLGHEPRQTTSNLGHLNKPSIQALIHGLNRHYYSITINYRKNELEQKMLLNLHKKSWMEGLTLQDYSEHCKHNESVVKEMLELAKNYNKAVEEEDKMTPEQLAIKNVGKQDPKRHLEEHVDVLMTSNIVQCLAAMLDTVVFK

O=C(CCl)N1CCC(S(=O)(=O)c2ccc(F)cc2)CC1
inactive: USP42 -0.133 | USP46 -0.0321 | USP47 -0.145 | USP48 -0.355 | USP5 0.248 | USP54 0.501 | USP7 -0.535 | USP8 -0.0595 | USP9X -0.118 | UniProt O00487 0.043
